Consider 97 molecules from PubChem BioAssay AID463173 (ICCB-Longwood Screening Facility, Harvard Medical School, 2010).

In all, about 52,000 compounds went through this assay and about 1,700 (3.3%) were called active. This is one part of a sample in which actives are shown more often than they occur. Cut-off read from the data, not from the text of the source: active = survival mostly below about 52% (no sharp cut-off); inactive = mostly above about 56%.

For this experiment, the system named is Wild type. The experiment is described as follows: growth inhibition of S. aureus wild type versus tarO mutant, primary screen, teichoic acid synthesis inhibitors, RN4220, OD600 (AID 463173). The following applies: S. aureus RN4220 wild type/DeltatarO growth, OD600, 18 h, hits give low values, screened at 18.75 µg/mL (by protocol).
With `Cc1ccc(NC(=O)C(CC(C)C)N2Cc3ccccc3C2=O)cc1F` (configuration not stated), the survival is -6% (active).

Take `Cc1ccc(Sc2c(C)nn(C(=O)COc3ccc(F)cc3)c2C)cc1`: the survival was 85% (inactive). For the molecule `Cc1ccc2c(c1)NC(=O)C(CC(=O)Nc1cc(Cl)ccc1C)O2` (configuration not stated), the survival is 77% (inactive).

`CN1CCN(C(=O)/C=C\C(=O)O)CC1`: the survival was 122% (inactive). Take `CCOc1ccccc1-c1noc(CSc2nnc(-c3ccccc3)n2-c2ccc(F)cc2)n1`: the survival is 117% (inactive).

With `N#Cc1nc(COc2ccccc2Cl)oc1NCCc1ccccc1`, the survival was 25% (inactive). For `Oc1cc2ccsc2c2ccccc12`, the survival was 18% (active). Regarding `Cc1nn(CCC(=O)NCc2ccc(N(C)C)cc2)c(=O)c2nn(-c3ccccc3)c(C)c12`, the survival is 87% (inactive). As for `Cc1ccc(C(=O)N2CCn3c4c(c5cc(C)ccc53)CCCC42)cc1` (configuration not stated), the survival is -10% (active).

In the case of `COc1ccc(NC(=O)c2oc3ccc(S(=O)(=O)N4CCOCC4)cc3c2C)c(OC)c1`, the survival is 152% (inactive). In the case of `COc1ccccc1CNC(=O)CCNS(=O)(=O)c1ccc2c(c1)oc(=O)n2C`, the survival is 83% (inactive).

With `O=C(c1cn(CCOc2ccccc2F)c2ccccc12)C1CCCCC1`, the survival is 3% (active).

Take `CCc1nn2c(-c3ccco3)ccnc2c1-c1ccccc1`: the survival is 89% (inactive). For `Cc1ccc(S(=O)(=O)c2c(O)cc(C)c(NS(=O)(=O)c3ccc(Br)cc3)c2C)cc1` the value was -1% (active); for `COc1ccc(-c2noc(C(C)NC(=O)c3ccco3)n2)cc1` (configuration not stated), 107% (inactive). For `COc1ccc(Cn2ccc3nc(C)c(C(=O)Nc4ccc(OC)cc4OC)cc3c2=O)cc1` the value was 0% (active); for `Cc1cc(C)cc(OC(C)C(=O)Nc2c(C(=O)c3ccccc3)oc3ccccc23)c1` (configuration not stated), -1% (active). Regarding `CCOC(=O)N1CCN(c2ncnc3c2cnn3-c2ccccc2)CC1`, the survival was 112% (inactive). For `CC1CCCCN1S(=O)(=O)c1ccc(NC(=O)C2COc3ccccc3O2)cc1` (configuration not stated) the value was 125% (inactive).

`CCCCN(CC)CCNC(=O)CCn1cnc2onc(-c3ccc(F)cc3)c2c1=O`: the survival was 72% (inactive). Regarding `CCn1ccc2c(OCC(=O)Nc3ccccc3C(F)(F)F)cccc2c1=O`, the survival is 80% (inactive). With `Cc1ccc(CNC(=O)c2ccc3c(c2)N(Cc2cccc(Cl)c2)C(=O)CS3)cc1`, the survival is 70% (inactive). With `Cc1ccc(C)c(N2CCN(C(c3ccc(F)cc3)c3nnc(-c4ccccc4)o3)CC2)c1` (configuration not stated), the survival is 14% (active).

For `CC(=O)Nc1ccc(/C=C/c2nc(-c3ccccc3O)n(-c3ccccc3)n2)cc1`, the survival was 86% (inactive). Take `COc1ccccc1C(=O)Nc1ccc(-c2cc(C(F)(F)F)nn2-c2ccccc2)cc1`: the survival was 39% (inactive). Take `COc1ccc(CCNC(=O)Cn2nc(C)n3c(cc4occc43)c2=O)cc1OC`: the survival was 86% (inactive). In the case of `Cc1ccccc1Cn1c(=O)n(CCCCC(=O)NCCc2ccccc2)c(=O)c2ccccc21`, the survival was 103% (inactive). Turning to `COc1ccccc1CNC(=O)CCC1N=C2c3ccccc3N=C(SCC(=O)NCCc3ccccc3)N2C1=O` (configuration not stated), the survival was 129% (inactive). As to `O=C(CSc1nc2cc(C(=O)NC3CCCC3)ccc2c(=O)n1CC1CCCO1)c1ccc(F)cc1` (configuration not stated), the survival is 70% (inactive). In the case of `COc1ccc(Cn2c(SCc3ccc(C(=O)NCCc4ccccc4)cc3)nc3cccnc32)cc1`, the survival was 77% (inactive). As for `CCSc1nnc2n(-c3cccc(C)c3)c(=O)c3c4c(sc3n12)CCCC4`, the survival is 81% (inactive). On to `CCOc1ccc(-n2c(C)nc3cc(C(=O)NC4CCCC4)ccc32)cc1`, for which the survival is 67% (inactive). As to `Cc1nn(C(=O)c2cccc([N+](=O)[O-])c2C)c(C)c1S(=O)(=O)N1CCCCCC1`, the survival is -4% (active). Consider `CNC(=O)Cn1c(=O)c2cccn2c2ccc(F)cc21`, for which the survival was 85% (inactive). Take `N#Cc1cc2cc3c(cc2nc1N1CCCN(C(=O)c2ccccc2)CC1)OCO3`: the survival is 103% (inactive).

As to `COc1ccc(N=Nc2c(N)n[nH]c2N)cc1`, the survival is 2% (active). Take `COc1ccc(-c2nc(CSCC(=O)N3CCN(c4cc(Cl)ccc4C)CC3)c(C)o2)cc1`: the survival is -1% (active). For `Cc1cccc(N2CCN(C(=O)Cc3c(C(=O)O)c(C)cn3C)CC2)c1C`, the survival is 70% (inactive). `CCC1CN(C(=O)N2CCC(C(=O)NCc3cccc(OC)c3OC)CC2)c2cc(C)ccc2O1` (configuration not stated): the survival is 106% (inactive). As for `CN(C)c1ccc(Nc2ncnc3sc4c(c23)CCCC4)cc1`, the survival was 124% (inactive). On to `CCn1c(SCc2ccccc2)nnc1C1CCCCC1`, for which the survival was 106% (inactive). For `O=C(Nc1nc2ccc(S(=O)(=O)N3CCCC3)cc2s1)c1cccc(F)c1` the value was 63% (inactive); for `CCc1ccc(NC(=O)c2ccc(CN3CC(=O)N4CCCCC4C3=O)cc2)cc1` (configuration not stated), 87% (inactive); for `Cc1cccc(-c2nnc(SCC(=O)OC(C)C)n2C)c1`, 106% (inactive). With `CNc1nc(OCC#N)nc(N2CCCCC2)n1`, the survival is 119% (inactive). In the case of `CN(C)c1ccc(CNC(=O)CCCN2C(=O)CCn3nc(-c4cn(C)c5ccccc45)cc32)cc1` it was -1% (active); in that of `Cc1oc2ncn(CC(C)C)c(=O)c2c1C(=O)NCCCN(C)Cc1ccccc1`, 76% (inactive).

As for `c1ccc(N2CCN(Cc3nnc(-c4ccc5c(c4)OCO5)o3)CC2)cc1`, the survival was 81% (inactive). For `CC(C)Cn1c(-c2ccccc2Cl)nc2ccccc21`, the survival was 26% (active). Turning to `CCOC(=O)C1CCCN(c2ncnc3c2nnn3C)C1` (configuration not stated), the survival was 121% (inactive). Take `Cc1cc2c(cc1S(=O)(=O)N(C)CC(=O)Nc1ccc(C#N)cc1)OCC(=O)N2`: the survival was 64% (inactive). Regarding `COc1ccc(CCNC(=O)CCn2c(=O)c3ccccc3n(Cc3ccccc3)c2=O)cc1OC`, the survival was 97% (inactive).

For the molecule `Cc1ccc2nc(SCc3nc(-c4ccccc4C)no3)[nH]c2c1`, the survival is 27% (inactive). As to `O=C(CCC1N=C2c3ccccc3N=C(SCc3ccccc3Cl)N2C1=O)N1CCN(c2ccccc2)CC1` (configuration not stated), the survival was 65% (inactive). For `COc1ccc(CC(=O)N(Cc2nc(-c3ccc(C)cc3)no2)C(C)C)cc1`, the survival is 33% (inactive). `COc1ccc(OC)c(NC(=O)Cc2c(C(=O)O)n(C)c3ccc(C)cc23)c1`: the survival is 88% (inactive).

For `O=C(CCCCn1c(=O)c2ccccc2n(Cc2ccccc2Cl)c1=O)NCCc1ccccc1`, the survival is 132% (inactive).

With `Cc1nc2c(C(=O)NCc3ccccc3Cl)c[nH]n2c(=O)c1Cc1cccc(Cl)c1`, the survival was -15% (active). Consider `O=C(COc1ccccc1F)Nc1ccccc1OCc1cc(=O)n2ccccc2n1`, for which the survival is 79% (inactive). For `COc1cccc(NC(=O)Cn2c(=O)n(CCCCC(=O)NCc3ccc4c(c3)OCO4)c(=O)c3ccccc32)c1` the value was 92% (inactive); for `CC(C)N(C(=O)Cn1cc(SCC(=O)Nc2ccccc2F)c2ccccc21)C(C)C`, 86% (inactive); for `O=C(NCCCc1nc2ccccc2n1Cc1ccccc1F)c1ccco1`, 92% (inactive). For the molecule `Cc1cc(C)cc(NC(=O)CSc2nc3c(cnn3-c3ccc(F)cc3)c(=O)[nH]2)c1`, the survival was 65% (inactive).

`Cc1cc(C)n(-c2nc3cc(Cl)c(Cl)cc3nc2Nc2ccc(F)cc2C)n1`: the survival was 82% (inactive). In the case of `COCCCNc1cc(C)nc2ccccc12` it was 121% (inactive); in that of `Cc1ccc(C)c(N(CC(=O)Nc2ccccc2)S(C)(=O)=O)c1`, 99% (inactive); in that of `COCCCn1c(SCC(=O)NCc2ccccc2)nc2c(sc3ccccc32)c1=O`, 72% (inactive).

As to `Cc1ccc(OCCCCn2c(CCNC(=O)C(C)(C)C)nc3ccccc32)cc1`, the survival was 76% (inactive). On to `Cc1cccc(C)c1NC(=O)CSc1nc2ncccc2o1`, for which the survival is 63% (inactive). Take `COc1ccc(OC)c(C(=O)CC2(O)C(=O)N(Cc3ccccc3C)c3ccccc32)c1` (configuration not stated): the survival is 118% (inactive).

In the case of `CC(C)(C)OC(=O)N1CCC(c2c(C(=O)N3CCN(C(=O)c4ccco4)CC3)cnn2-c2cccc(Cl)c2)CC1`, the survival is 95% (inactive).

For `O=C(Nc1nnc(S(=O)(=O)N2CCCc3ccccc32)s1)c1ccc(Cl)cc1`, the survival was 19% (inactive).

`Cc1cccc(-c2noc(CN(C(=O)c3ccccc3Cl)C(C)C)n2)c1`: the survival is 86% (inactive).

As to `CSc1ccc(-c2nc3cc(C)ccn3c2Nc2ccc(C)cc2)cc1`, the survival was 87% (inactive). As to `CS(=O)(=O)c1cccc(S(=O)(=O)c2cccc(S(C)(=O)=O)c2)c1`, the survival was 86% (inactive).

Take `CCOC(=O)c1c(S(=O)(=O)NCC(=O)Nc2cc(C)ccc2C)c(C)n(C)c1C`: the survival is 66% (inactive). In the case of `Cc1ccc2c(c1)-c1nc(-c3ccc(Cl)cc3)cc(-c3coc4ccccc4c3=O)c1CO2` it was 139% (inactive); in that of `COc1ccc(NC(=O)c2c(NC(=O)COc3ccccc3)sc3c2CCC(C(C)(C)C)C3)cc1` (configuration not stated), 77% (inactive); in that of `CC(=O)c1ccc(NC(=O)COCc2cc(-c3ccco3)on2)cc1`, 129% (inactive). As for `CCOC(=O)C1CCCN(C(=O)Cn2ncc3c4ccccc4n(Cc4ccccc4)c3c2=O)C1` (configuration not stated), the survival was 121% (inactive). As for `Cc1cccc(-c2nc3ccccc3n2Cc2ccccc2)c1`, the survival was 1% (active). For `COc1cc(-c2nc(SCC(=O)Nc3ccc(C)cc3)c(-c3ccc(F)cc3)[nH]2)cc(OC)c1OC` the value was 106% (inactive); for `O=C(Nc1cccc(C(=O)OCc2cc(=O)n3c4c(sc3n2)CCCC4)c1)c1cccc(Cl)c1`, 73% (inactive); for `CC(=O)Nc1cccc(C(=O)NCc2ccc3c(c2)CCN3C(=O)c2ccccc2)c1`, 63% (inactive). `O=C(c1ccc2c(c1)OCCO2)N(Cc1cccnc1)c1nc2c(Cl)cccc2s1`: the survival was 128% (inactive). Turning to `CCOC(=O)c1ccc(N2C(=O)c3n[nH]c(C)c3C2c2ccc(C(C)(C)C)cc2)cc1` (configuration not stated), the survival was 81% (inactive).

`Cc1ccccc1CNC(=O)Cn1ncn2nc(-c3cccs3)cc2c1=O`: the survival is 120% (inactive). As for `CCc1ccccc1NC(=O)CN1C(=O)CCSc2ccc(S(=O)(=O)N3CCCC3)cc21`, the survival is 124% (inactive). For the molecule `Cc1ccc(-n2c(=O)c3c(C)c(C)sc3n(Cc3ccc(F)cc3Cl)c2=O)cc1C`, the survival was 60% (inactive).

On to `COCCCNC(=O)CSc1nc2c(sc3ccccc32)c(=O)n1CCc1ccc(OC)c(OC)c1`, for which the survival was -6% (active). Turning to `COc1cccc(-n2ccnc2SCC(=O)Nc2c(C)cc(C)cc2C)c1`, the survival is 113% (inactive). Turning to `CCOC(=O)c1ccc(NS(=O)(=O)c2cc(Br)cc3c2N(C(C)=O)C(C)C3)cc1` (configuration not stated), the survival is 83% (inactive). For `O=c1c(S(=O)(=O)c2ccc(Cl)cc2)cn(Cc2ccc(F)cc2)c2ccc(F)cc12`, the survival is 130% (inactive). For `CCC(Oc1ccc(F)cc1)C(=O)Nc1nc(-c2ccc(F)cc2)ns1` (configuration not stated) the value was -1% (active). In the case of `COc1ccc(-c2nc3scc(CCNS(=O)(=O)c4cccs4)n3n2)cc1` it was 1% (active); in that of `CC(=O)Nc1ccc2nc(SCCOc3ccccc3Cl)sc2c1`, 9% (active); in that of `COc1cccc(NC(=O)CSC2=Nc3ccccc3N=C(c3ccc(F)cc3)C2)c1`, 69% (inactive).
